# Measured values: the antibiotic and cytotoxicity screens of Wong et al. (2023)
# The campaign covered roughly 39,000 compounds. About 3,300 (8.5%) were called active. The entries come from a sample that favours actives as a whole.
# Tested on: HepG2
# Experiment: cytotoxicity call (relative viability < 0.9)
# Conditions: 10 µM
row,Structure (SMILES),cytotoxicity call
1,O=C(C[C@@H]1CC[C@H]2[C@@H](COC[C@H](O)CN2C(=O)c2ccc3c(c2)OCO3)O1)NCCN1CCCCC1,inactive
2,CC(C)N1C[C@H](C)[C@@H](CN(C)Cc2ccc(Oc3ccccc3)cc2)Oc2c(NC(=O)c3cccnc3)cccc2C1=O,inactive
3,Cc1ccc(S(=O)(=O)Nc2ccc3c(c2)C(=O)N(C)[C@H]2CC[C@@H](CC(=O)NCCc4ccncc4)O[C@@H]2CO3)cc1,inactive
4,C[C@@H]1CN([C@H](C)CO)C(=O)c2cc(NC(=O)Cc3cn(C)c4ccccc34)ccc2O[C@H]1CN(C)Cc1ccc(Oc2ccccc2)cc1,inactive
5,CC(C)(C)OC(=O)CC[C@@]12N=C(c3ccc(OCCCO)cc3)O[C@@H]1c1ccccc1CN(Cc1ccccc1)C2=O,active
6,Cc1ccccc1S(=O)(=O)N(C)C[C@@H]1Oc2ccc(NC(=O)Nc3cc(Cl)cc(Cl)c3)cc2CC(=O)N([C@@H](C)CO)C[C@@H]1C,inactive
7,C[C@@H]1CN([C@H](C)CO)C(=O)c2cc(NS(C)(=O)=O)ccc2O[C@@H](C)CCCCO[C@@H]1CN(C)C(=O)c1ccncc1,inactive
8,CC(C)NC(=O)Nc1cccc2c1O[C@H](CN(C)Cc1ccc(-c3ccccc3)cc1)[C@@H](C)CN([C@@H](C)CO)C2=O,active
9,C[C@H]1CN([C@@H](C)CO)C(=O)c2cc(NC(=O)NC3CCCCC3)ccc2O[C@H]1CN(C)C(=O)Nc1cccc2ccccc12,active
10,C[C@H](CO)N1C[C@H](C)[C@H](CN(C)Cc2ccc(C(F)(F)F)cc2)Oc2ccc(NS(C)(=O)=O)cc2CC1=O,inactive
11,CCNC(=O)c1cc2c(c(-c3cccc(-c4cc5ccccc5o4)c3)n1)[C@@H](CCO)N(C(=O)NC(C)C)C2,inactive
12,C[C@@H]1CN([C@@H](C)CO)C(=O)c2cccc(NC(=O)c3nc4ccccc4s3)c2O[C@@H]1CN(C)CC1CCCCC1,active
13,CC(=O)N(O)CCCCCNC(=O)CC(O)(CC(=O)NCCCCCN(O)C(C)=O)C(=O)O,inactive
14,C=CC[C@H](CC(=O)NCCO)C(=O)N[C@H](COC(=O)[C@@H](CC=C)CC(=O)OC(C)(C)C)c1ccccc1,inactive
15,C[C@H](CO)N1C[C@H](C)[C@@H](CN(C)CC2CCCCC2)OCCCC[C@H](C)Oc2ccc(NS(=O)(=O)c3ccc(F)cc3)cc2C1=O,inactive
16,C[C@@H]1CCCCO[C@@H](CN(C)Cc2ccc(C(F)(F)F)cc2)[C@H](C)CN([C@@H](C)CO)C(=O)c2cc(NC(=O)Cc3ccccc3)ccc2O1,inactive
17,COc1ccc(S(=O)(=O)N[C@H]2CC[C@H](CC(=O)N3CCC(Cc4ccccc4)CC3)O[C@@H]2CO)cc1,inactive
18,CCOC(=O)N(C)C[C@H]1OCc2cn(nn2)CCCC(=O)N([C@H](C)CO)C[C@@H]1C,inactive
19,C[C@@H]1CN([C@@H](C)CO)S(=O)(=O)c2ccc(C#CCN(C)C)cc2O[C@H]1CN(C)Cc1ccc2c(c1)OCO2,inactive
20,CN1C(=O)c2cc(NC(=O)c3cccs3)ccc2OC[C@@H]2O[C@@H](CC(=O)NCC(F)(F)F)CC[C@@H]21,inactive

row,Structure (SMILES),cytotoxicity call
1,C[C@H](O)C#Cc1ccc2c(c1)O[C@@H](CN(C)C(=O)C1CCCCC1)[C@H](C)CN([C@H](C)CO)S2(=O)=O,inactive
2,C[C@@H]1CN([C@H](C)CO)C(=O)CCCn2cc(nn2)CO[C@@H]1CN(C)C(=O)C1CC1,inactive
3,OC[C@@H]1CCCN1,inactive
4,C[C@@H]1CCCCO[C@@H](CN(C)S(=O)(=O)c2ccc(F)cc2)[C@H](C)CN([C@H](C)CO)C(=O)c2cc(NC(=O)Nc3ccc(F)cc3)ccc2O1,active
5,O=C(C[C@@H]1CC[C@H](NC(=O)CN2CCOCC2)[C@H](CO)O1)NCCc1ccccc1,inactive
6,C[C@@H]1CCCCO[C@@H](CN(C)CC2CCCCC2)[C@H](C)CN([C@H](C)CO)C(=O)c2cc(NS(=O)(=O)c3ccccc3)ccc2O1,inactive
7,Cc1noc(C)c1NC(=O)N(C)C[C@H]1Oc2c(NC(=O)C3CC3)cccc2C(=O)N([C@H](C)CO)C[C@H]1C,inactive
8,C[C@H](CO)N1C[C@H](C)[C@H](CN(C)Cc2ccc(-c3ccccc3)cc2)Oc2ccc(NC(=O)Nc3cccc4ccccc34)cc2CC1=O,inactive
9,C[C@@H]1CCCCO[C@H](CN(C)CC2CC2)[C@H](C)CN([C@H](C)CO)C(=O)c2cc(NC(=O)Nc3ccc(C(F)(F)F)cc3)ccc2O1,active
10,C=CC[C@H](CC(=O)N(CCO)Cc1ccccc1)C(=O)NC[C@H](OC(=O)[C@@H](CC=C)Cc1ccc(F)cc1)c1ccccc1,inactive
11,Cc1noc(C)c1NC(=O)N(C)C[C@H]1Oc2c(NS(=O)(=O)c3cn(C)cn3)cccc2C(=O)N([C@H](C)CO)C[C@@H]1C,inactive
12,C[C@@H]1CN([C@H](C)CO)C(=O)c2cccc(NC(=O)Nc3ccc(C(F)(F)F)cc3)c2O[C@H]1CN(C)Cc1ccc(C(=O)Nc2ccccc2N)cc1,inactive
13,C[C@H](CO)N1C[C@H](C)[C@@H](CN(C)C(=O)C2CCCCC2)Oc2cc(C#Cc3ccncc3)ccc2S1(=O)=O,active
14,C[C@@H]1CN([C@H](C)CO)C(=O)c2cccc(NC(=O)Nc3ccc4c(c3)OCO4)c2O[C@H]1CN(C)C(=O)Nc1ccc(C(F)(F)F)cc1,inactive
15,CSCc1nc(=O)cc(C(=O)O)[nH]1,inactive
16,C[C@@H]1CN([C@H](C)CO)C(=O)c2cc(NS(C)(=O)=O)ccc2O[C@@H](C)CCCCO[C@H]1CN(C)C(=O)Nc1ccc(C(F)(F)F)cc1,inactive
17,NCCc1[nH]cnc1-c1cccs1,inactive
18,OC[C@@H]1O[C@H](O)[C@H](O)[C@H](O[C@@H]2O[C@H](CO)[C@H](O)[C@H](O[C@@H]3O[C@H](CO)[C@@H](O)[C@H](O)[C@@H]3O)[C@H]2O)[C@H]1O,inactive
19,C=CCOC(=O)[C@H]1[C@@H]2C(=O)O[C@@H](c3ccccc3)[C@@H](c3ccccc3)N2[C@@H](c2ccc(OCCOC(=O)[C@H]3C[C@H]4C(=O)N[C@@H](CCCC[N+](C)(C)C)C(=O)N4[C@H]3c3ccc(O)cc3)cc2)[C@]12C(=O)Nc1ccc(I)cc12,inactive
20,C[C@H](CO)N1C[C@H](C)[C@@H](CN(C)S(=O)(=O)c2ccccc2)OCCCC[C@H](C)Oc2ccc(NS(=O)(=O)c3ccc(Cl)cc3)cc2C1=O,inactive

row,Structure (SMILES),cytotoxicity call
1,NC1(C(=O)Nc2ccc3nc(-c4ccc(F)cc4)oc3c2)CC1,inactive
2,O=C(C[C@@H]1CC=CCCC(=O)OC[C@@H](Cc2c[nH]c3ccccc23)NC1=O)N[C@H](CO)Cc1ccccc1,inactive
3,C[C@H]1CC/C=C\[C@H]2O[C@@]34C=CCN(Cn5nnc6ccccc65)C(=O)[C@H]3N(CCCCCCO)C(=O)[C@@H]4[C@@H]2C(=O)O1,inactive
4,O=c1cc[nH]c(C(F)(F)F)n1,inactive
5,C[C@@H]1CN([C@H](C)CO)C(=O)c2cccc(NC(=O)c3nc4ccccc4s3)c2O[C@@H]1CN(C)CC1CCCCC1,inactive
6,C[C@H]1CN([C@@H](C)CO)S(=O)(=O)c2ccc(C#CCC3CCCC3)cc2O[C@H]1CN(C)C(=O)CN(C)C,active
7,COc1ccc(CN(C)C[C@H]2OCCCC[C@H](C)Oc3ccc(NC(=O)Nc4ccc(F)cc4)cc3C(=O)N([C@@H](C)CO)C[C@H]2C)cc1,active
8,CC(C)NC(=O)N(C)C[C@@H]1Oc2ccc(NC(=O)NC3CCCCC3)cc2C(=O)N([C@H](C)CO)C[C@H]1C,inactive
9,C[C@H]1CN([C@@H](C)CO)C(=O)c2cccc(NC(=O)CCCCCC(=O)Nc3ccccc3N)c2O[C@@H]1CN(C)Cc1ccc(Cl)c(Cl)c1,active
10,O=C(C[C@@H]1CC=CCC[C@@H](Cc2ccc(F)cc2)C(=O)OC[C@H](Cc2c[nH]c3ccccc23)NC1=O)N[C@H](CO)Cc1ccccc1,active
11,C[C@@H]1CN([C@H](C)CO)C(=O)c2cccc(N(C)C)c2O[C@@H]1CN(C)S(C)(=O)=O,inactive
12,COc1ccc(C#Cc2ccc3c(c2)[C@]2(C(=O)N3)[C@H](c3ccccc3OCCO)N3[C@H](c4ccccc4)[C@H](c4ccccc4)OC(=O)[C@H]3[C@@H]2C(=O)O)cc1,inactive
13,CNCc1cc2ccccc2s1,inactive
14,C[C@@H]1CN([C@@H](C)CO)C(=O)Cc2cc(NC(=O)Nc3cccc4ccccc34)ccc2O[C@@H]1CN(C)S(=O)(=O)c1ccc(F)cc1,inactive
15,C[C@H]1CN([C@@H](C)CO)C(=O)Cc2cc(NC(=O)Cc3ccccc3)ccc2O[C@H]1CN(C)Cc1ccc(C(F)(F)F)cc1,inactive
16,C[C@H]1CN([C@@H](C)CO)C(=O)c2cc(NC(=O)Nc3ccc(C(F)(F)F)cc3)ccc2O[C@H]1CN(C)C(=O)Nc1ccc(C(F)(F)F)cc1,inactive
17,C[C@@H]1CN([C@H](C)CO)C(=O)c2cc(NC(=O)Cc3ccccc3)ccc2O[C@H]1CN(C)S(=O)(=O)c1cccs1,inactive
18,COc1cccc(OC[C@@H](O)CN(CCO)CCO)c1,inactive
19,Cc1noc(C)c1S(=O)(=O)Nc1cccc2c1O[C@@H](CN(C)Cc1ccncc1)[C@@H](C)CN([C@@H](C)CO)C2=O,inactive
20,C[C@@H]1CCCCO[C@@H](CN(C)C(=O)c2ccncc2)[C@H](C)CN([C@H](C)CO)C(=O)c2cc(NC(=O)NC3CCCCC3)ccc2O1,inactive
